# Screening data as filed in PubChem.
# In the library only some 11% were active in any assay of this set; here they are far more common.
# hNpr1 antagonist = Natriuretic polypeptide receptor (hNpr1) antagonism - Primary qHTS; 76,000 compounds, 1.6% hits; AID 1347048, 2019; HEK293 hNpr1 GloSensor cGMP, ANP-stimulated luminescence; Atrial natriuretic peptide receptor 1 (Homo sapiens), P16066; Potency, µM (top dose mostly 46.3 µM), for inactives: at the top dose activity change, negative = inhibition, hits mostly inhibitors; calls by dose curve; note: nearly all actives have a fitted effect of over 60% in size
# Target sequence (P16066 whole entry, looked up): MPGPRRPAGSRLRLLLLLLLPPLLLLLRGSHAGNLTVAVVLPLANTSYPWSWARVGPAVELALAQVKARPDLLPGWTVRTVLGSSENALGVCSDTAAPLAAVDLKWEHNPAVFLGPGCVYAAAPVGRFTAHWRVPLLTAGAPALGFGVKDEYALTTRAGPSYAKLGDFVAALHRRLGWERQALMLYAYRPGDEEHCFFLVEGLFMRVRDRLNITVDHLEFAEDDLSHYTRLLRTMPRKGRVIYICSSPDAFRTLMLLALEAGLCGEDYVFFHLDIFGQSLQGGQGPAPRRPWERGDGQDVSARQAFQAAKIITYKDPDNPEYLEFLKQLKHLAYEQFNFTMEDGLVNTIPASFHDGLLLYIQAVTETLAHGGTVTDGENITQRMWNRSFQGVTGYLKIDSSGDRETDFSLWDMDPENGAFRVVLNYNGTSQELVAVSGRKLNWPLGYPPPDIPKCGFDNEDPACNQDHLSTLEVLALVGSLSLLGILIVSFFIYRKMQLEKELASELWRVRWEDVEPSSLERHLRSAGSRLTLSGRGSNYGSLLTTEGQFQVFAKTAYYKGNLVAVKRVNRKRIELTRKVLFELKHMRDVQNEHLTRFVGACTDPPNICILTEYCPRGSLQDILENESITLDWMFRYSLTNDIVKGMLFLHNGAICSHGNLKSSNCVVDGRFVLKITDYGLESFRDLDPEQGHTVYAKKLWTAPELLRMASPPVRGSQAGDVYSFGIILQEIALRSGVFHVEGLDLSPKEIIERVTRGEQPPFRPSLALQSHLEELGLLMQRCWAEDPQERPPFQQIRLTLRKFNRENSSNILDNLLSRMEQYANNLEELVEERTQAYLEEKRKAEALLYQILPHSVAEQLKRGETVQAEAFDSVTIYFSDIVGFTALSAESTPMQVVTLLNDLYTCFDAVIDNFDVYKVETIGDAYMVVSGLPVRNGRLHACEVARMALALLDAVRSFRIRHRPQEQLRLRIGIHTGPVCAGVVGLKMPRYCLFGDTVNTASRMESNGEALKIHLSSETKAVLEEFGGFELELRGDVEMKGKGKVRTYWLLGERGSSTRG
#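 Compound pre-incubated 30 min at room temperature on GloSensor-loaded HEK293 cells stably carrying hNpr1 and the pGS-40F cGMP biosensor. Stimulation uses hNppA at 0.1 nM final; luminescence is taken at baseline and 20 min post-agonist.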
# FLuc inh = Firefly luciferase inhibition profiling of diverse chemical library using quantitative high-throughput screening. Luciferin 4-monooxygenase (Photinus pyralis), P08659. purified P. pyralis luciferase, luminescence, biochemical. Potency, µM (highest dose often 115 µM), usual class: inhibitors. 76,000 compounds, 2.5% hits. AID 1347043, 2019; note: nearly all actives have a fitted effect of over 65% in size
#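 Luminescence read by CCD imaging after purified firefly luciferase (10nM final) was added to substrate buffer holding 10uM D-luciferin and 10uM ATP, pH 7.5, pre-dosed with compound.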
# HEK293 tox = Cytotoxic Profiling in HEK 293 Cell Line of Diverse Libraries Using Quantitative High-Throughput Screening. HEK 293 viability, ATP luminescence (CellTiter-Glo), 48-72 h. Potency, µM (top dose mostly 115 µM), inactives show top-dose activity change, negative = cytotoxicity, most hits filed as inhibitors. 94,000 compounds, 6.6% hits. AID 1345083, 2018; note: nearly all actives have a fitted effect of over 60% in size
#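 Cytotoxicity was scored by loss of ATP-coupled luminescence (CellTiter-Glo) in HEK 293 cells. Compound treatment ran 48 or 72 hr at 37 degree Celsius, 5% CO2, 95% humidity.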
# 3T3 cytotox = Cytotoxic Profiling in NIH 3T3 Cell Line of Diverse Libraries Using Quantitative High-Throughput Screening | 94,000 compounds, 4.3% hits | Potency, µM (series often up to 96.7 µM), inactives show at the highest dose activity change, negative = cytotoxicity, hits mostly inhibitors | NIH 3T3 viability, CellTiter-Glo ATP luminescence, 48-72 h; note: nearly all actives have a fitted effect of over 55% in size
#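 Luminescent ATP readout (CellTiter-Glo, 10 min RT) after 48 or 72 hr compound exposure of NIH 3T3 cells seeded at 400 cells/well in 1536-well format; quantitative HTS.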
# * hit, by the source's call; i = inactive; u = inconclusive; x = no result shown; [ ] = another dose, or the depositor's remark. Unless noted, calls come from the whole dose curve; as a rule, active = well fitted curve in the direction sought with a large enough effect; inconclusive = small, poorly fitted or top-dose-only effect, or another doubt; inactive = no such curve, though single readings can be large; an effect the other way counts as inactive or inconclusive. % is set by controls: 0 for no effect and ±100 for the full control effect; potency is the fitted concentration of half-maximal effect.
SMILES,hNpr1 antagonist,FLuc inh,HEK293 tox,3T3 cytotox
CC(C)(C)c1ccc(-c2cc(C[C@H]3CNCC[C@H]3CC(=O)O)no2)cc1,1.5%[70.6 µM],u,u,-28.4%[138 µM]
Cc1ccc([S+](=O)([O-])c2nnn3c2nc(N2CCC(F)CC2)c2ccccc23)cc1C,x,x,-21.8%,-36.0%
CCN1c2cc(C(=O)Nc3ccc(F)cc3)ccc2C(=O)N2CCCCC21 (stereo not drawn),-12.8%,i,u,u
O=C1N(c2ccccc2)c2ccccc2C12CCN(CC1CC1)C2 (stereo not drawn),x,x,-21.9%,u
O[C@H]1CCCC[C@@H]1NC1CCN(c2nc3ccc(Cl)cc3s2)CC1,u,u,22.4µM*,10µM*
COc1ccc(-c2nc3c(C)cccc3cc2CN2CCC[C@H]2CO)cc1OC,-7.3%,i,u,u
CNC(=O)C1(C)CN(Cc2ccccc2)Cc2ccc(Nc3ccccc3)nc21 (stereo not drawn),u,u,79.4µM*,u
Cc1nn(-c2ccccc2)c2c1C(C(C)C)N(C1CCN(C(=O)c3ccccn3)C1)C2=O (stereo not drawn),x,x,44.7µM*,-21.5%
O=C(COc1ccccc1)Nc1ccc([C@@H](O)[C@H]2COCC(=O)N2Cc2ccc(C(F)(F)F)cc2)cc1,u,i,39.8µM*,u
c1cncc(Nc2cc3c(cn2)CN(CC2CCCCC2)CCN3)c1,5.7%[70.6 µM],u,u,u
CNC(=O)c1cc(-c2ccccc2O)cc2c1OCCN2Cc1cccnc1,-19.7%[70.6 µM],i,-21.9%[172 µM],u
CC1Oc2ccc(NC(=O)Cc3ccccc3)cc2CN(Cc2ccc(F)cc2)C1=O (stereo not drawn),u,i,44.7µM*,u
Cc1ccsc1C(=O)Nc1ccc2ncnc(N3CCCCC3)c2c1,u,i,31.6µM*,35.5µM*
Cc1ccc(NC(=O)C2CCN(C(=O)c3ncn4c3COC(c3ccc(F)cc3)C4)CC2)cc1Cl (stereo not drawn),-12.3%,28.2µM*,u,u
O=C(NC1CC1)c1nc(-c2ccc(Cl)cc2Cl)c2ccccn12,5.2%,i,35.5µM*,u
CC(=O)Nc1ccc(NC(=O)c2cc3n(n2)CC(c2ccc(Cl)cc2)OC3)cc1 (stereo not drawn),-16.8%,i,u,-25.9%
CN1[C@H](C(=O)O)C[C@H](C(=O)NCCCO)[C@@H]1c1ccccc1F,7.2%,i,-0.4%,-3.7%
c1cc(-c2cc(-c3ccncc3)c3cncn3c2)cc(N2CCOCC2)c1,-12.7%[70.6 µM],i,u,22.4µM*
Cc1nnc2ccc(N3CCC(NC(=O)NC4CCCC4)CC3)nn12,x,x,i,-15.3%
COc1ccc(C(=O)NCCC2CCN(C(=O)Nc3ccccc3)CC2)cc1OC,2.6%,i,-6.0%,2.7%
COC(=O)[C@@H]1Cc2c([nH]c3ccccc23)[C@H]2C[C@@H](NCCO)C[C@@H](c3ccccc3)N21,-16.1%[70.6 µM],u,39.8µM*,31.6µM*
CC(C)c1nc(C2Cc3ccccc3N2C(=O)C2CC2)no1 (stereo not drawn),1.3%,u,-29.1%,-27.4%
COc1ncccc1Nc1cnc2ccc(-c3ccc(F)cc3)nn12,-2.2%[70.6 µM],i,u,u
COCCn1ccc2c(C3=CCOCC3)nc(-c3cccc(CO)c3)cc21,3.0%[70.6 µM],i,u,12.6µM*
c1ccc(CN[C@H]2CO[C@H]3[C@@H]2OC[C@@H]3n2cc(CC3CCCCC3)nn2)cc1,-20.4%[70.6 µM],i,u,35.5µM*
SMILES,hNpr1 antagonist,FLuc inh,HEK293 tox,3T3 cytotox
Cc1nc(-c2ccc(F)cc2)n(CC(=O)Nc2ccc(F)cc2)c(=O)c1CCO,-6.2%,i,u,u
O=C(Nc1cccc(F)c1)c1cc(-c2ccc[nH]2)n[nH]1,u,2.24µM*,-9.5%,-10.9%
COc1ccc(CN2Cc3[nH]cnc3C[C@H]2C(=O)NCc2ccco2)cc1,2.1%[70.6 µM],i,u,-25.7%[174 µM]
COc1ccc(Nc2ccnc(N3CCC(C(=O)NCc4ccc(F)cc4)CC3)n2)cc1,x,x,u,39.8µM*
COc1ccccc1Nc1ccnc(N2CCCC(C(=O)NCc3ccc(Cl)cc3)C2)n1 (stereo not drawn),x,x,11.2µM*,u
CN1CC(=O)N(C2CCNC2)Cc2c1ncnc2N1CCCN(Cc2ccccc2)CC1 (stereo not drawn),x,x,-6.5%,i
Cc1noc(C)c1Cc1ccc(C(=O)N2CCC(C)(c3noc(-c4cccnc4)n3)CC2)o1,-22.7%,i,u,31.6µM*
COc1ccc(-c2cc(-c3ccncc3)c3cncn3c2)cc1,-11.6%[70.6 µM],u,u,35.5µM*
O=C(C1CN(c2ccccc2)C(=O)N1)N1CCC(Cc2ccccc2)CC1 (stereo not drawn),-21.0%,i,u,u
Cc1ccc(-c2cccc(CN3CCCC(NC(=O)Cc4ccccc4)C3)c2)cc1Cl (stereo not drawn),x,x,i,-3.0%
CN(Cc1ccccc1)C(=O)c1ccnc(-c2nnc3ccc(Nc4ccccc4)nn23)c1,u,i,20µM*,u
Cc1cc(C)cc(-c2ccc(CN3CCCC(NC(=O)Cc4cccc(Cl)c4)C3)cc2)c1 (stereo not drawn),x,x,25.1µM*,u
Cc1ccc(C(=O)N2CCCC2C(=O)N2CCC(c3nc4ccncc4[nH]3)C2)cc1 (stereo not drawn),x,x,-1.1%,-7.6%
Cc1ccc(-c2cccc(CN3CCCC3C(=O)NCc3cccs3)c2)cc1Cl (stereo not drawn),x,x,35.5µM*,15.8µM*
C=CCOC(=O)C1=C(C)N=C2SC=C(CC(=O)NC3CC3)N2C1c1cc(C)ccc1C (stereo not drawn),u,i,u,-14.6%
OCC1CN(Cc2ccc(C(F)(F)F)cc2)CC12CCNCC2 (stereo not drawn),-7.7%,i,u,-30.8%
CC(C)=CCC1(CO)CCCN(Cc2[nH]c3ccc(F)cc3c2C)C1 (stereo not drawn),-20.0%,i,20µM*,22.4µM*
CCc1cccc(OCC(=O)c2ccc3c(c2)N(CC(=O)N(C)Cc2ccccc2)C(=O)CO3)c1,12.6µM*,i,u,u
COc1ccc(CN2CCNc3cc(Nc4cccnc4)ncc3C2)cc1O,0.3%[70.6 µM],i,u,u
O=C1Nc2ccccc2CN(Cc2ccc(F)cc2)C12CCNCC2,x,x,39.8µM*,u
CC(C)OC(=O)N1CCC(Oc2ccc3c(cnn3CCC(=O)O)c2)CC1,1.3%[70.6 µM],i,4.0%[172 µM],u
Cc1ccc(-n2nc(-c3c(C)nc4scc(CC(=O)Nc5ccc(F)cc5)n4c3=O)cc2C)cc1,-1.0%,i,u,u
COCCn1c(C)cnc1CC1CCCN(S(=O)(=O)c2cccc(OC)c2)C1 (stereo not drawn),x,x,u,-29.4%
CC1Oc2ccc(NC(=O)c3ccc([N+](=O)[O-])cc3)cc2CN(Cc2ccccc2F)C1=O (stereo not drawn),-13.0%,i,31.6µM*,u
c1cc(-c2nc(-c3ccc(OC4CNC4)cc3)no2)ccn1,-2.5%,u,u,u
